# Inconclusive results are not listed. The source made the active and inactive calls. Rule for the calls, unless noted: active = hit-call score of the fitted dose curve at least 0.9, where 1 is the maximum; inconclusive = response in the unintended direction; inactive = score below 0.9.
# How the values were obtained:
# [1] = target: Estrogen receptor beta (Homo sapiens) (UniProt Q92731); experiment: OT_ER_ERbERb_1440: Odyssey Thera (OT) 24-hour HEK293T Protein-Complementation Assay for Estrogen Receptor-beta/-beta Homodimer (AID 2283380);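 note: fluorescence gain from ER beta LBD homodimer complementation read by laser scanning cytometry; scored as signal increase over DMSO baseline for both agonists and antagonists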
# Summary of the method: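 HEK293T cells stably expressing human ER-beta LBD (aa 310-547) PCA homodimer pair, dosed 24 h; formaldehyde-fixed, Draq5-stained. Readout: increase in nuclear (agonist) or nuclear plus cytoplasmic (antagonist) fluorescence intensity versus DMSO, gain-of-signal fitting.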
# [2] = target: Retinoic acid receptor RXR-alpha (Homo sapiens) (UniProt P19793); experiment: OT_NURR1_NURR1RXRa_1440: Odyssey Thera (OT) 24-hour HEK293T Protein Complementation Assay for Nurr1/retinoid X receptor (RXR) (AID 2283386)
# Summary of the method: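 Interaction of Nurr1 with RXRα brings fused reporter fragments together in human HEK293T cells, restoring a functional reporter. Fluorescence intensity is measured 24 h after chemical treatment, and values are analysed in the positive direction against DMSO.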
# [3] = target: Peroxisome proliferator-activated receptor gamma (Homo sapiens) (UniProt P37231); experiment: OT_PPARg_PPARgSRC1_0480: Odyssey Thera (OT) 8-hour Protein-Complementation Assay for Peroxisome Proliferator-activated Receptor Gamma / SRC-1 Co-activator (AID 2283387);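 note: nuclear to cytoplasmic split Venus YFP fluorescence ratio reporting PPARg SRC-1 interaction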
# Summary of the method: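 HEK293T transiently transfected with PPARg and SRC-1 fused to Venus YFP fragments, compounds 8 h at 37C. Fixed, Draq5-stained cells imaged; nuclear/cytoplasmic 488 nm fluorescence ratio over at least 350 cells per image; gain fitted versus DMSO.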
# [4] = target: Peroxisome proliferator-activated receptor gamma (Homo sapiens) (UniProt P37231); experiment: OT_PPARg_PPARgSRC1_1440: Odyssey Thera (OT) 24-hour Protein-Complementation Assay for Peroxisome Proliferator-activated Receptor Gamma/ SRC-1 Co-activator (AID 2283388)
# Summary of the method: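 Protein-fragment complementation between PPARg and coactivator SRC-1 was measured by fluorescence imaging in transiently transfected HEK293T cells after 24 h treatment. Signal was quantified as N/C ratio in the 488 nm channel, with DMSO as negative control.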
# [5] = target: Bile acid receptor (Homo sapiens) (UniProt Q96RI1); experiment: OT_FXR_FXRSRC1_1440: Odyssey Thera (OT) 24-hour HEK293T Protein-Complementation Assay for Farnesoid X receptor/SRC-1 Co-activator (AID 2283384)
# Summary of the method: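 Compounds are applied to human kidney HEK293T cells expressing bait and prey fused to reporter protein fragments; after 24 h, reconstituted reporter fluorescence is measured. Activity is fitted as signal gain over DMSO.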
# [6] = target: Retinoic acid receptor RXR-alpha (Homo sapiens) (UniProt P19793); experiment: OT_NURR1_NURR1RXRa_0480: Odyssey Thera (OT) 8-hour HEK293T Protein Complementation Assay for Nurr1/retinoid X receptor (RXR) (AID 2283385)
# Summary of the method: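 8 h compound exposure, HEK293T; Nurr1/RXRα fragment complementation; fluorescence intensity; positive fitting direction vs DMSO baseline.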
# [7] = target: Estrogen receptor (Homo sapiens) (UniProt P03372); experiment: OT_ERa_GFPERaERE_0480: Odyssey Thera (OT) 8-hour HeLa Transcription Induction Assay for Estrogen Receptor (AID 2283381; active = hit-call score of the fitted dose curve at least 0.9, where 1 is the maximum; inactive = score below 0.9)
# Summary of the method: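 Fluorescent reporter signal, imaged by microscopy and scored with image-analysis algorithms, was taken 8 h after chemical dosing of HeLa cells; activity was fitted upward relative to DMSO.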
# [8] = target: Estrogen receptor (Homo sapiens) (UniProt P03372); experiment: OT_ERa_GFPERaERE_0120: Odyssey Thera (OT) 2-hour HeLa Transcription Induction Assay for Estrogen Receptor (AID 2283382)
# Summary of the method: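 HeLa, 384-well, 2 h chemical exposure; GFP reporter induction (ERE), fluorescence microscopy; high content image analysis; positive fitting direction vs DMSO.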
# [9] = target: Bile acid receptor (Homo sapiens) (UniProt Q96RI1); experiment: OT_FXR_FXRSRC1_0480: Odyssey Thera (OT) 8-hour HEK293T Protein-Complementation Assay for Farnesoid X receptor/SRC-1 Co-activator (AID 2283383)
# Summary of the method: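 Human kidney HEK293T cells carried FXR/SRC-1 fragment-complementation constructs. Compounds were added and incubated 8 h. Reporter reassembly upon receptor–co-activator interaction was then quantified by fluorescence, with curves fitted in the positive direction relative to DMSO.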
# [10] = CEETOX_H295R_11DCORT: CeeTox H295R High-throughput Steroidogenesis Assay for 11-Deoxycortisol (11DCORT) (AID 2283432; active = hit-call score of the fitted dose curve at least 0.9, where 1 is the maximum; inactive = score below 0.9;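 for AC50: 11-deoxycortisol secreted into the medium measured by LC-MS/MS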); details: actives raise or lower the signal
# Summary of the method: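 H295R cells prestimulated 48 h with 10 uM forskolin, then exposed 48 h to chemical in 0.1% DMSO. 11-Deoxycortisol in medium quantified by HPLC-MS/MS after MTBE extraction; bidirectional fit versus DMSO. MTT viability read in same wells.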
# [11] = CEETOX_H295R_OHPREG: CeeTox H295R High-throughput Steroidogenesis Assay for OH-Pregnenolone (OHPREG) (AID 2283434; active = hit-call score of the fitted dose curve at least 0.9, where 1 is the maximum; inactive = score below 0.9); details: actives raise or lower the signal
# Summary of the method: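 Human adrenal H295R cells were prestimulated 48 h with 10 uM forskolin, then exposed 48 h to chemical in 0.1% DMSO. Medium 17alpha-hydroxypregnenolone was quantified by HPLC-MS/MS after MTBE extraction; bidirectional fitting versus DMSO baseline.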
# [12] = CEETOX_H295R_OHPROG: CeeTox H295R High-throughput Steroidogenesis Assay for OH-Progesterone (OHPROG) (AID 2283435; active = hit-call score of the fitted dose curve at least 0.9, where 1 is the maximum; inactive = score below 0.9;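 for AC50: 17alpha-hydroxyprogesterone secreted into medium measured by HPLC-MS/MS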); details: actives raise or lower the signal
# Summary of the method: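 H295R, 10 uM forskolin prestim 48 h; cmpd in 0.1% DMSO 48 h; medium MTBE-extracted, HPLC-MS/MS for OH-progesterone; 7-pt std curve; bidirectional fit vs DMSO; MTT viability, chemicals diluted until viability >/=70%.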
# [13] = CEETOX_H295R_CORTISOL: CeeTox H295R High-throughput Steroidogenesis Assay for Cortisol (AID 2283438; active = hit-call score of the fitted dose curve at least 0.9, where 1 is the maximum; inactive = score below 0.9;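 note: cortisol secreted into medium quantified by LC-MS/MS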); details: actives raise or lower the signal
# Summary of the method: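 Forskolin 10 uM 48 h prestim → test cmpd in DMSO (0.1% final) 48 h → medium MTBE-extracted → LC-MS/MS cortisol vs 7-pt std curve. Gain/loss of signal fitted vs DMSO. MTT viability in same wells.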
# [14] = target: Agonist Androgen Response Element (ARE), AR (gene 367) (UniProt P10275); experiment: OT_AR_ARELUC_AG_1440: Odyssey Thera (OT) 24-hour CHO-K1 Luciferase Assay for Agonist Androgen Response Element (ARE) (AID 2283379)
# Summary of the method: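 Seed CHO-K1 cells; dose compounds for 24 h; add D-luciferin plus ATP in PBS; read luminescence. Signal increase relative to vehicle defines agonist activity, with at least 3 replicate wells per sample.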
# [15] = CEETOX_H295R_ANDR: CeeTox H295R High-throughput Steroidogenesis Assay for Androstenedione (ANDR) (AID 2283436; active = hit-call score of the fitted dose curve at least 0.9, where 1 is the maximum; inactive = score below 0.9); details: actives raise or lower the signal
# Summary of the method: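 H295R human adrenal cells (passages ≤10) were exposed to test chemicals for 48 h; androstenedione in medium was MTBE-extracted and quantified by HPLC-MS/MS against a 7-point standard curve. Bidirectional fitting used DMSO as baseline.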
# Sequence of Peroxisome proliferator-activated receptor gamma (Homo sapiens) (P37231 whole entry, looked up, the tested form may be a part): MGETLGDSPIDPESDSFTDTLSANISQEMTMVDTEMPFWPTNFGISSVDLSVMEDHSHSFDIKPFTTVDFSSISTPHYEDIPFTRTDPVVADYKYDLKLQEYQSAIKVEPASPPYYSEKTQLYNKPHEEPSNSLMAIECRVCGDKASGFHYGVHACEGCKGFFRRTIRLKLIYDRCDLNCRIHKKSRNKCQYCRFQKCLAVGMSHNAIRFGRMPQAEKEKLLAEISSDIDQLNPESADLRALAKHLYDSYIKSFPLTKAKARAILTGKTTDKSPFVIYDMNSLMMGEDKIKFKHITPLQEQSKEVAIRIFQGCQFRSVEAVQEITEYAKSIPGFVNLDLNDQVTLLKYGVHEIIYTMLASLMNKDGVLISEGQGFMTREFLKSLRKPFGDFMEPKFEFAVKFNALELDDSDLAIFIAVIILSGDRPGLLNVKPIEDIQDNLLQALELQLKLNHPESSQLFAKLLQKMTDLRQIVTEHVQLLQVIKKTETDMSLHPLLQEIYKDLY
# Sequence of Retinoic acid receptor RXR-alpha (Homo sapiens) (P19793 whole entry, looked up, the tested form may be a part): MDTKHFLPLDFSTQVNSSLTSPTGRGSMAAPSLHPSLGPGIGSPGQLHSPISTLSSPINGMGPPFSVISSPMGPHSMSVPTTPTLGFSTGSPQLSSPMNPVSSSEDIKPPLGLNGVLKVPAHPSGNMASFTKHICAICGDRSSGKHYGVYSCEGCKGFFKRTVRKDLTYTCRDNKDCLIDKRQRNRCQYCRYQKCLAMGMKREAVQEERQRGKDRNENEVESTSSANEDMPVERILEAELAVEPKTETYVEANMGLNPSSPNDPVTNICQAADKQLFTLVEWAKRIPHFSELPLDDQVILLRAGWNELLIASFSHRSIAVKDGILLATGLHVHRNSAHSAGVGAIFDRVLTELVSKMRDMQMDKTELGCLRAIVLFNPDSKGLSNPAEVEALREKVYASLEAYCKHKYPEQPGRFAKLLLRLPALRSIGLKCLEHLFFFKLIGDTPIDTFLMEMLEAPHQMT
# Sequence of Estrogen receptor beta (Homo sapiens) (Q92731 whole entry, looked up, the tested form may be a part): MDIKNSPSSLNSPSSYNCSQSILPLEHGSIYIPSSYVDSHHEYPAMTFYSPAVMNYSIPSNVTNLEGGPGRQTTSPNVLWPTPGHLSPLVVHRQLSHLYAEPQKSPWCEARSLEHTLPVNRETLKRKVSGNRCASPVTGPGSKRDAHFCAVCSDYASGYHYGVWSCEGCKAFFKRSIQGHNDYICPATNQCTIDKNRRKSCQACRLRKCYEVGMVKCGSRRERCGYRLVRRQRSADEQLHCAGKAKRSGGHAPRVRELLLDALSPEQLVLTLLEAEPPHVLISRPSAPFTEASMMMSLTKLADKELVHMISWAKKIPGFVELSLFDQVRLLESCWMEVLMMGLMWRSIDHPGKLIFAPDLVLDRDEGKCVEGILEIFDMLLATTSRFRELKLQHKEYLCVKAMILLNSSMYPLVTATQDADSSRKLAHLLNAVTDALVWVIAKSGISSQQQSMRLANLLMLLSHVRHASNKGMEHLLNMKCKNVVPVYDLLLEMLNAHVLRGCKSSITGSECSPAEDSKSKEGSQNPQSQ
# Sequence of Estrogen receptor (Homo sapiens) (P03372 whole entry, looked up): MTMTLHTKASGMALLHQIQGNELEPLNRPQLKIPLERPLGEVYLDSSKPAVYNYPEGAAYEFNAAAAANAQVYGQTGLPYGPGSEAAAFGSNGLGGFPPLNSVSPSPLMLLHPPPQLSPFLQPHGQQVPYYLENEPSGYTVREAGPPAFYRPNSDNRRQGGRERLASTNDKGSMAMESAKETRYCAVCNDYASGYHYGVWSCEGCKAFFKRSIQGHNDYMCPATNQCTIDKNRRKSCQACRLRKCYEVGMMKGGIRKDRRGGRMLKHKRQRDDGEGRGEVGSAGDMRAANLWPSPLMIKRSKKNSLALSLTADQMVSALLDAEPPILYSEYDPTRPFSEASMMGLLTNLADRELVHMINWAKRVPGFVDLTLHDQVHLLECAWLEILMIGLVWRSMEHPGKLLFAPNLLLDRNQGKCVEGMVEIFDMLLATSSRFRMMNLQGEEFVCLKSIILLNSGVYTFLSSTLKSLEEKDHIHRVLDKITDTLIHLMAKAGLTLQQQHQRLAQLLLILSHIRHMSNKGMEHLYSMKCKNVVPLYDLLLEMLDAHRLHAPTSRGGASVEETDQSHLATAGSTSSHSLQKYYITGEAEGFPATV
# Sequence of Bile acid receptor (Homo sapiens) (Q96RI1 whole entry, looked up, the tested form may be a part): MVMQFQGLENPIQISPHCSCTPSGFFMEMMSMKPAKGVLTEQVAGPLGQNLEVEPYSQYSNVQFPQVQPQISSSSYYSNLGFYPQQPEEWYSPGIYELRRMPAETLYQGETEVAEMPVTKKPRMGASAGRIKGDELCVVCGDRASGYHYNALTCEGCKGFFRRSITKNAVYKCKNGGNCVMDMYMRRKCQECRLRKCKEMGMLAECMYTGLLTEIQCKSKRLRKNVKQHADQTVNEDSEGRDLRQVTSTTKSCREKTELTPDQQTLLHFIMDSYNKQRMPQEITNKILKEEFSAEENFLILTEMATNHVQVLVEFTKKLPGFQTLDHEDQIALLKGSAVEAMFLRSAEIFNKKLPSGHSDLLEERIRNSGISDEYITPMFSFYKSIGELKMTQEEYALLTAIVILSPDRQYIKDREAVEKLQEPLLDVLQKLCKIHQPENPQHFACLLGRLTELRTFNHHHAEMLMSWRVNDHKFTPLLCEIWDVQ
# Sequence of Agonist Androgen Response Element (ARE), AR (gene 367) (P10275 whole entry, looked up): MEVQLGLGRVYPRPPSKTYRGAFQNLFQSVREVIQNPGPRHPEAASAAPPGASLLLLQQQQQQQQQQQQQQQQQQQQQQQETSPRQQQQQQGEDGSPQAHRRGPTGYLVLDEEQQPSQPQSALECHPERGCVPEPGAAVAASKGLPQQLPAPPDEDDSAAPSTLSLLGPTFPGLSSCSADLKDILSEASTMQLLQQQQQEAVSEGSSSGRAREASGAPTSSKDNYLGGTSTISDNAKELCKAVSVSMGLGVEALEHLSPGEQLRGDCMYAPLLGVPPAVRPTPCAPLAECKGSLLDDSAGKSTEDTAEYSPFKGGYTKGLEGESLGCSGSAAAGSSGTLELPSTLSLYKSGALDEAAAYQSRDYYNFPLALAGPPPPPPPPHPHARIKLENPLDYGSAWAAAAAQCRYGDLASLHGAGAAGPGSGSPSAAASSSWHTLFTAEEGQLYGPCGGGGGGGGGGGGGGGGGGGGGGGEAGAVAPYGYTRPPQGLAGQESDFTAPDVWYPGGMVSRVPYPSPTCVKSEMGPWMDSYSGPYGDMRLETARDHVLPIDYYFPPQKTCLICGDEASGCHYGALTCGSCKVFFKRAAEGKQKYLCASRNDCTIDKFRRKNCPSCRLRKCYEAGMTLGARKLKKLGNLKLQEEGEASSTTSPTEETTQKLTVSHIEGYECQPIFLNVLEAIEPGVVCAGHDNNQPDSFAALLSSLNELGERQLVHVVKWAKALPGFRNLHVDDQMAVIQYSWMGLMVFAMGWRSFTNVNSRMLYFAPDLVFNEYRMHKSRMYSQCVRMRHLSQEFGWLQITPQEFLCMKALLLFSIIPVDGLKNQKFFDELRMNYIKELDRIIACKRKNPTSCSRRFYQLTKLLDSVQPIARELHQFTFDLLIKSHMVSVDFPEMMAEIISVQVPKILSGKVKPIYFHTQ
smiles,measurement,setting,value
O=C1O[C@H]([C@@H](O)CO)C(O)=C1O,outcome,[1],inactive
same,outcome,[2],inactive
same,outcome,[3],inactive
same,outcome,[4],inactive
Oc1ccccc1,outcome,[5],inactive
same,outcome,[6],inactive
same,outcome,[3],inactive
same,outcome,[4],inactive
CC[C@@H]1C[C@H](N(Cc2cc(C(F)(F)F)cc(C(F)(F)F)c2)C(C)=O)c2cc(C(F)(F)F)ccc2N1C(=O)OC(C)C,outcome,[1],inactive
same,outcome,[7],inactive
same,outcome,[8],inactive
same,outcome,[6],inactive
same,outcome,[2],inactive
same,outcome,[3],inactive
same,outcome,[4],inactive
Cc1cc2c(cc1C(F)(F)F)N(C(=O)Nc1ccc(Oc3cccnc3C)nc1)CC2,outcome,[1],inactive
same,outcome,[7],inactive
same,outcome,[8],inactive
same,AC50,[9],19.1 µM (active)
same,AC50,[5],4.55 µM (active)
same,AC50,[6],29.2 µM (active)
same,outcome,[3],inactive
same,outcome,[4],inactive
same,AC50,[10],0.381 µM (active)
same,AC50,[11],0.495 µM (active)
same,AC50,[12],0.591 µM (active)
same,AC50,[13],0.588 µM (active)
CC1=CC(=O)/C(=C(/C)O)C(=O)O1,outcome,[1],inactive
same,outcome,[7],inactive
same,outcome,[8],inactive
same,outcome,[9],inactive
same,outcome,[5],inactive
same,outcome,[6],inactive
same,outcome,[2],inactive
same,outcome,[3],inactive
same,outcome,[4],inactive
CCN(Cc1cccc(S(=O)(=O)O)c1)c1ccc(C(=C2C=CC(=[N+](CC)Cc3cccc(S(=O)(=O)O)c3)C=C2)c2ccccc2S(=O)(=O)[O-])cc1,outcome,[1],inactive
same,outcome,[7],inactive
same,outcome,[8],inactive
same,outcome,[9],inactive
same,outcome,[6],inactive
same,outcome,[3],inactive
same,outcome,[4],inactive
Cc1ncc(CO)c(CO)c1O,outcome,[9],inactive
same,outcome,[5],inactive
same,outcome,[6],inactive
same,outcome,[3],inactive
same,outcome,[4],inactive
c1ccc2n[nH]nc2c1,outcome,[1],inactive
same,outcome,[6],inactive
same,outcome,[3],inactive
same,outcome,[4],inactive
Cc1ccc(C(C)C)cc1,outcome,[14],inactive
same,outcome,[7],inactive
same,outcome,[8],inactive
same,outcome,[9],inactive
same,outcome,[6],inactive
same,outcome,[3],inactive
same,outcome,[4],inactive
Cc1c2ccccc2c(C)c2c1ccc1ccccc12,outcome,[1],inactive
same,outcome,[7],inactive
same,outcome,[8],inactive
same,AC50,[9],14.3 µM (active)
same,outcome,[5],inactive
same,outcome,[6],inactive
same,outcome,[3],inactive
same,outcome,[4],inactive
same,outcome,[10],inactive
same,outcome,[11],inactive
same,outcome,[12],inactive
same,outcome,[15],inactive
same,outcome,[13],inactive
O=c1ccc2ccccc2o1,outcome,[1],inactive
same,outcome,[7],inactive
same,outcome,[8],inactive
same,outcome,[9],inactive
same,outcome,[6],inactive
same,outcome,[3],inactive
same,outcome,[4],inactive
OC12N=C(c3ccccc3)SC1Cc1cc(Cl)ccc12 (stereo not given),outcome,[1],inactive
same,outcome,[7],inactive
same,outcome,[8],inactive
same,AC50,[9],71.7 µM (active)
same,AC50,[5],31.4 µM (active)
same,outcome,[6],inactive
same,outcome,[3],inactive
same,outcome,[4],inactive
same,AC50,[10],32.8 µM (active)
same,outcome,[11],inactive
same,outcome,[12],inactive
same,AC50,[13],28.5 µM (active)
CC1(C)NC(=O)N(c2ccc([N+](=O)[O-])c(C(F)(F)F)c2)C1=O,outcome,[1],inactive
same,outcome,[9],inactive
same,outcome,[5],inactive
same,outcome,[6],inactive
same,outcome,[3],inactive
same,outcome,[4],inactive
CCCCCCCCOc1ccc(C(=O)c2ccccc2)c(O)c1,outcome,[7],inactive
same,outcome,[8],inactive
same,outcome,[9],inactive
same,outcome,[5],inactive
same,outcome,[6],inactive
same,outcome,[3],inactive
same,outcome,[4],inactive
c1ccc2ccccc2c1,outcome,[7],inactive
same,outcome,[8],inactive
same,outcome,[5],inactive
same,outcome,[2],inactive
same,outcome,[3],inactive
same,outcome,[4],inactive
O=C(O)c1ccccc1C(=O)OCc1ccccc1,outcome,[7],inactive
same,outcome,[8],inactive
same,outcome,[5],inactive
same,outcome,[6],inactive
same,outcome,[2],inactive
same,outcome,[3],inactive
same,outcome,[4],inactive
NC(=O)c1nc(-c2cccc(-c3cc(F)ccc3OCC(F)(F)C(F)(F)F)c2)n[nH]1,outcome,[1],inactive
same,outcome,[7],inactive
same,outcome,[8],inactive
same,outcome,[3],inactive
same,outcome,[4],inactive
same,outcome,[10],inactive
same,outcome,[11],inactive
same,outcome,[12],inactive
same,outcome,[15],inactive
same,outcome,[13],inactive
CC(C)(C)c1csc(-c2cc3cc(OCc4ccccc4CC(=O)O)ccc3o2)n1,outcome,[1],inactive
same,outcome,[7],inactive
same,outcome,[8],inactive
same,outcome,[9],inactive
same,AC50,[5],69.8 µM (active)
same,AC50,[6],2.97 µM (active)
same,outcome,[3],inactive
same,outcome,[4],inactive
CC(O)CC(C)(C)O (stereo not given),outcome,[6],inactive
same,outcome,[3],inactive
same,outcome,[4],inactive
Cc1cccc2ccccc12,outcome,[7],inactive
same,outcome,[8],inactive
same,outcome,[9],inactive
same,outcome,[6],inactive
same,outcome,[2],inactive
same,outcome,[3],inactive
same,outcome,[4],inactive
O=C(O)c1ccccc1-n1cc(C(=O)O)c(=O)c2cc(Nc3c(F)cc(F)cc3Cl)c(Cl)cc21,outcome,[1],inactive
same,outcome,[7],inactive
same,outcome,[8],inactive
same,outcome,[9],inactive
same,outcome,[5],inactive
same,outcome,[6],inactive
same,outcome,[3],inactive
same,outcome,[4],inactive
CN1C(=O)CC[C@H]1c1cccnc1,outcome,[1],inactive
same,outcome,[2],inactive
same,outcome,[3],inactive
same,outcome,[4],inactive
CCO[Si](CCCNC(N)=O)(OCC)OCC,outcome,[1],inactive
same,outcome,[7],inactive
same,outcome,[8],inactive
same,outcome,[5],inactive
same,outcome,[6],inactive
same,outcome,[3],inactive
same,outcome,[4],inactive
CO[C@H]1/C=C/O[C@@]2(C)Oc3c(C)c(O)c4c(O)c(c(/C=N/N5CCN(C)CC5)c(O)c4c3C2=O)NC(=O)/C(C)=C\C=C\[C@H](C)[C@H](O)[C@@H](C)[C@@H](O)[C@@H](C)[C@H](OC(C)=O)[C@@H]1C,outcome,[1],inactive
same,outcome,[6],inactive
same,outcome,[3],inactive
same,outcome,[4],inactive
same,outcome,[11],inactive
same,outcome,[12],inactive
